For eight molecules, composite z-score and z-score results are on record in PubChem BioAssay.

Each structure is given as a SMILES string. Calls of active or inactive are those of the source. Unless noted, how the calls were made is not given here.

Assay [1] concerns Wnt5a (protein binding on small-molecule microarray). The experiment in a line: small molecules binding Wnt5a protein – biophysical, small-molecule microarray, 635/667 nm fluorescence, primary screen (AID 1142).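 Further: fluorescence read at 667 nm with signal to noise per printed feature.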 Particulars: 635 nm fluorescence, higher = more signal.
The nature of assay [2]: ATP-based viability of Huh7 replicon cells – cell-based, CellTiter-Glo luminescence, basal, 48 h, cytotoxicity control for HCV replication inhibitor project, primary screen (AID 1143).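 Further: Huh7 hepatoma cells carrying a hepatitis C replication reporter with no stimulus; test concentration not given here.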 As to conditions: higher = more signal, called active from +8 up or from −8 down. (In general: In antiviral work, replicon cells carry a viral genome segment that copies itself.)
A short description of assay [3]: Pseudomonas biofilm growth suppression – PAO1 strain, BacTiter-Glo luminescence, LB-PBS, primary screen (AID 1144). As to conditions: P. aeruginosa PAO1 biofilm, 12 h, higher = more signal.
The nature of assay [4]: basal CRE-LacZ reporter activity in PC12 – cell-based, unstimulated, primary screen (AID 1145). As to conditions: no forskolin, luminescence, 4.5 h, higher = more signal, called active from +8 up or from −8 down.
Assay [5] in a line: forskolin-driven CRE-LacZ activity in PC12 – cell-based, CRE-LacZ reporter, forskolin-stimulated, primary screen (AID 1146).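 Further: PC12 cells with 6xCRE LacZ reporter stimulated by forskolin 10 µM; beta-galactosidase reporter signal reflecting CREB driven transcription.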 Particulars: luminescence, 4.5 h, higher = more signal, called active from +8 up or from −8 down.
Assay [6] addresses Streptavidin (Streptomyces avidinii) (UniProt P22629). The experiment in a line: compounds binding control protein streptavidin – biophysical, small-molecule microarray, 635/667 nm fluorescence, artefact control for SMM compound annotation, primary screen (AID 1147).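 Further: signal reflects streptavidin binding to arrayed compounds as a control protein.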 Particulars: higher = more signal.
Assay [7] can be described thus: probe aInhba binding on compound microarray – biochemical, small-molecule microarray, 635/667 nm fluorescence, primary screen (AID 1148).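 Further: score merges 667nm spot fluorescence with signal-to-noise for antibody binding to printed compounds.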 Particulars: higher = more signal.
The target of assay [8] is Torsin-1A (Homo sapiens) (UniProt O14656). The experiment in a line: TOR1A wild-type binding on microarray – cell lysate, small-molecule microarray, lysate, 635/667 nm, primary screen (AID 1149). As to conditions: COS7 hTOR1A-WT lysate, 635 nm fluorescence, higher = more signal.
Sequence of Torsin-1A (Homo sapiens) (O14656 whole entry, looked up): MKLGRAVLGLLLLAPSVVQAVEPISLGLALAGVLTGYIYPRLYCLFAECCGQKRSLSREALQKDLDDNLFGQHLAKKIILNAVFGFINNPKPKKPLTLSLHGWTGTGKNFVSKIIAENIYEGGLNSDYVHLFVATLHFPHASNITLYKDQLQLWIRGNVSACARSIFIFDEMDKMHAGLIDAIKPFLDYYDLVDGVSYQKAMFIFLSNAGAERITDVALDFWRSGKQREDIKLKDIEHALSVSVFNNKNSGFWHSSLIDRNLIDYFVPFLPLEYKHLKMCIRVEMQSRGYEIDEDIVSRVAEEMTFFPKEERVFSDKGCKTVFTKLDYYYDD
Assay [9] shares this target. The experiment in a line: torsin A mutant lysate binding on microarrays – cell lysate, small-molecule microarray, COS7 lysate, 635/667 nm fluorescence, primary screen (AID 1150).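 Further: score pools 667 nm emission and signal to noise measuring lysate protein binding.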 Particulars: COS7 hTOR1A mutant lysate, 635 nm fluorescence, higher = more signal.
The test system of assay [10] is Sonic hedgehog protein (Shh). The experiment in a line: Sonic hedgehog microarray binding compounds – biochemical, small-molecule microarray, 635/667 nm fluorescence, primary screen (AID 1151).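 Further: Shh protein binding to compounds spotted on small-molecule microarray slides; score combines spot fluorescence intensity with signal-to-noise across triplicate slides.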 Particulars: 635 nm fluorescence, higher = more signal.
Assay [11] is described as follows: optical density shifts of acrAB sulA E. coli – strain DRC41, OD650, 48 h, E. coli filamentation inducer project, primary screen (AID 1152).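 Further: E. coli MC1000 strain DRC41 lacking acrAB efflux pump and sulA.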 As to conditions: higher = more signal, called active from +8 up or from −8 down.
Assay [12] is described as follows: probe aLefty1 binding on compound microarray – biochemical, small-molecule microarray, 635/667 nm fluorescence, primary screen (AID 1153).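 Further: score merges spot fluorescence with signal-to-noise ratio from the scanned slide images.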 Particulars: higher = more signal.
Assay [13] is described as follows: plasmodial surface anion channel blockers, osmotic lysis – cell-based, P. falciparum Indochina, OD700, 1 h, primary screen (AID 1154). As to conditions: P. falciparum Indochina infected RBC osmotic lysis, higher = more signal, called active from +8 up or from −8 down.
A short description of assay [14]: plasmodial surface anion channel blockers, osmotic lysis – cell-based, P. falciparum Indochina, OD700, 2 h, primary screen (AID 1155).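 Further: lysis reports solute entry through the parasite surface anion channel PSAC.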 As to conditions: P. falciparum Indochina infected erythrocytes, higher = more signal, called active from +8 up or from −8 down.
Assay [15] in a line: changes in parasitized red cell lysis, either direction – P. falciparum Indochina, OD700, 3 h, PSAC antagonist project, primary screen (AID 1156). As to conditions: P. falciparum-infected erythrocytes, osmotic lysis, higher = more signal, called active from +8 up or from −8 down.
Assay [16] can be described thus: plasmodial surface anion channel blockers, osmotic lysis – cell-based, P. falciparum Indochina, OD700, 18 h, primary screen (AID 1157). As to conditions: P. falciparum Indochina infected erythrocytes, osmotic lysis OD700, 18 h; higher = more signal, called active from +8 up or from −8 down.
Assay [17] in a line: S6 kinase pathway phospho-S6 level changes – cell-based, A549, cytoblot, luminescence, serum-stimulated, primary screen (AID 1158).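 Further: serum-stimulated A549 lung adenocarcinoma cells; signal is phosphorylated S6 detected by cytoblot immunostaining with HRP secondary.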 As to conditions: 5 h, higher = more signal.
Assay [18] deals with NADPH oxidase 2 (Homo sapiens) (UniProt P04839). The experiment in a line: compounds shifting NOX2 Amplex Red fluorescence – cell-based, HEK293-NOX2, PMA-stimulated, NOX inhibitor project, primary screen (AID 1159). Further: test concentration not given here. Particulars: 45 min, higher = more signal, called active from +8 up or from −8 down.
Sequence of NADPH oxidase 2 (Homo sapiens) (P04839 whole entry, looked up): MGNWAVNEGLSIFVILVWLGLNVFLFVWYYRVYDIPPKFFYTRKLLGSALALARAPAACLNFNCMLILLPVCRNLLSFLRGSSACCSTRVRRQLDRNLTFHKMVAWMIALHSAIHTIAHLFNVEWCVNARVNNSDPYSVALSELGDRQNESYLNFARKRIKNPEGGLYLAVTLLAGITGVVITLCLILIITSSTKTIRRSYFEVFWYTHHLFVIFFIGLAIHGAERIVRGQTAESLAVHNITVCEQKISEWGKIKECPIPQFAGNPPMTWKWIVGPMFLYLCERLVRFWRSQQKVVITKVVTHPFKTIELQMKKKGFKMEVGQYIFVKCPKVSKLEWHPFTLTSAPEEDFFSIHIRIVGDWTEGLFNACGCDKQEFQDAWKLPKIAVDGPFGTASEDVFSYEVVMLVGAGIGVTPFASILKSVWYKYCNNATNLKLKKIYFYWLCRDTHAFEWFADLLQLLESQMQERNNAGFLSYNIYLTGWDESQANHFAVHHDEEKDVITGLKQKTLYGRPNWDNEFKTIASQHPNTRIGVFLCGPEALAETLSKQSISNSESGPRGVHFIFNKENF
For assay [19], the target named is NADPH oxidase 4 (Homo sapiens) (UniProt Q9NPH5). The experiment in a line: compounds shifting NOX4 Amplex Red fluorescence – cell-based, HEK293-NOX4, tetracycline-induced, NOX inhibitor project, primary screen (AID 1160). As to conditions: HEK293-NOX4, Amplex Red H2O2 fluorescence, 45 min; higher = more signal, called active from +8 up or from −8 down.
Sequence of NADPH oxidase 4 (Homo sapiens) (Q9NPH5 whole entry, looked up): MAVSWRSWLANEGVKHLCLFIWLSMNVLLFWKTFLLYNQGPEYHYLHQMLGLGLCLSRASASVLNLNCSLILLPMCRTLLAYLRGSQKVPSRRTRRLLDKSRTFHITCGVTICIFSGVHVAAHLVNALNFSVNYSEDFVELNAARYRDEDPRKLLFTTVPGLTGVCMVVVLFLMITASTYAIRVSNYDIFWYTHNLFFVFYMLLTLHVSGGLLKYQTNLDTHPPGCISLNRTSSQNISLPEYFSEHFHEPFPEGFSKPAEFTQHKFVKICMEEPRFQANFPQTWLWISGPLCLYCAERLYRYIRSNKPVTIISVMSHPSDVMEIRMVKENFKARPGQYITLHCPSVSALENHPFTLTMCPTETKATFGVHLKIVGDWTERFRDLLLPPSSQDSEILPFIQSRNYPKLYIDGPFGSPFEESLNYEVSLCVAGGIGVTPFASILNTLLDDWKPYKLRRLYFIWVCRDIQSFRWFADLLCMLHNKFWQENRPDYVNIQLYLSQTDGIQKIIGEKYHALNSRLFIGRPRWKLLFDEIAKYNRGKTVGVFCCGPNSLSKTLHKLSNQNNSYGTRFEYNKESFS
For assay [20], the target named is NADPH oxidase 5 (Homo sapiens) (UniProt Q96PH1). The experiment in a line: compounds shifting NOX5 Amplex Red fluorescence – cell-based, HEK293-NOX5, NOX inhibitor project, primary screen (AID 1161). Particulars: HEK293-NOX5, ionomycin, 45 min, higher = more signal.
Sequence of NADPH oxidase 5 (Homo sapiens) (Q96PH1 whole entry, looked up): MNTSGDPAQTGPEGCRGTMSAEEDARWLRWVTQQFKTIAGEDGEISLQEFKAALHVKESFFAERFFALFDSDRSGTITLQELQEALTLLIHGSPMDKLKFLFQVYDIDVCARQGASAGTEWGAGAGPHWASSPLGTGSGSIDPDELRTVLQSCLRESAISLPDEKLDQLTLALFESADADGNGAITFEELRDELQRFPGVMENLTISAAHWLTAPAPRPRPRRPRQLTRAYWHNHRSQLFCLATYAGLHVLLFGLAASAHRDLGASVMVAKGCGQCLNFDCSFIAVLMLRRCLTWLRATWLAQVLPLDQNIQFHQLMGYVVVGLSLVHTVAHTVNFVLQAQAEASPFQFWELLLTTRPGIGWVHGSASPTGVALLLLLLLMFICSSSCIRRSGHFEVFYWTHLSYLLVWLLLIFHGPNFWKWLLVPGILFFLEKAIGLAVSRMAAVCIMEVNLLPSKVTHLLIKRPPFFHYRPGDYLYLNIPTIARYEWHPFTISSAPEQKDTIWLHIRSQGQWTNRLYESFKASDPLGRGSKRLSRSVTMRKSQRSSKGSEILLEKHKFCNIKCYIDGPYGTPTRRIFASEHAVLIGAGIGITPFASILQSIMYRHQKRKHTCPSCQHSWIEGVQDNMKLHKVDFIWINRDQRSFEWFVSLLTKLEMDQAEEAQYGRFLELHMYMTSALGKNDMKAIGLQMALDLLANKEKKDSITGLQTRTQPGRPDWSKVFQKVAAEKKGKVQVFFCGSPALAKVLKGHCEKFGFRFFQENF

Sequence of Streptavidin (Streptomyces avidinii) (P22629 whole entry, looked up): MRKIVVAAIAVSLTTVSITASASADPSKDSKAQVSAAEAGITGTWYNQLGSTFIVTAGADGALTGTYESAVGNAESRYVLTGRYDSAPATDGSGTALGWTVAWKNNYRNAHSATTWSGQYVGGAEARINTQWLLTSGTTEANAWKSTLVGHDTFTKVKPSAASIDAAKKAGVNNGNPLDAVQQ

For `CC(=O)NCCCC[C@@H]1NC(=O)[C@@H]2C[C@H](C(=O)NCCCC[N+](C)(C)C)[C@H](c3cccc(OCCO)c3)N2C1=O`, the composite z-score was 0.198 in assay [1]; -0.407 in assay [6]; -0.0471 in [7]; 2.44 in assay [8]; 1.83 in assay [9]; 1.89 in assay [10]. In assay [12], this molecule displayed a composite z-score of 0.206. Also, the z-score is -0.283 (inactive) in assay [2]; -0.192 (inactive) in assay [3]; -0.532 (inactive) in [4]; -0.441 (inactive) in assay [5]; -0.832 (inactive) in assay [11]; 1.63 (inactive) in assay [13]. Moreover, the z-score in assay [14] was 0.372 (inactive); in assay [15], -0.122 (inactive); in [16], 0.154 (inactive); in [17], -0.246; in assay [18] it was 0.151 (inactive); in assay [19], -0.0151 (inactive). The z-score in [20] worked out at 1.29.
For the molecule `C=C(/C(=C/C[C@@H](OC(=O)c1ccncc1)c1ccccc1OCCO)c1cnc2ccccc2c1)C(C)C`, the composite z-score in [1] was 0.816; in [6] it was 1.67; in assay [7], 0.421; in assay [8], 0.799; in assay [9], -0.0593; in assay [10], 2.22. In assay [12], the composite z-score turned out to be 0.454. The z-score in assay [2] is -8.34 (active); in assay [3] it was 0.556 (inactive); in assay [4] it was 15.6 (active); in [5] it was -0.0321 (inactive); in [11] it was -0.592 (inactive); in assay [13], 10 (active). In addition, the z-score in assay [14] was 4.55 (inactive); in assay [15], -1.59 (inactive); in assay [16] it was 1.44 (inactive); in [17] it was -0.174; in assay [18] it was -2.57 (inactive); in [19], -1.11 (inactive). Further, the z-score in assay [20] is -2.56.
`CO[C@H]1O[C@H](CO)[C@@H](OC(=O)Nc2ccc(C(F)(F)F)cc2)[C@H](OC(=O)Nc2ccccc2)[C@H]1OC(=O)Nc1ccccc1`: the composite z-score in assay [1] was found to be 0.71; in assay [6], 1.22; in assay [7], 0.3; in assay [8], 0.386; in assay [9] it was 0.183; in assay [10] it was 1.2. The same molecule displayed a composite z-score in [12] of 1.14. For the same molecule, the z-score was -5.9 (inactive) in assay [2]; -0.109 (inactive) in assay [3]; 3.11 (inactive) in assay [4]; -1.51 (inactive) in assay [5]; -1.41 (inactive) in [11]; 4.63 (inactive) in assay [13]. For the same molecule, the z-score in assay [14] was 1.22 (inactive); in assay [15], -2.03 (inactive); in assay [16], 0.887 (inactive); in [17], 0.121; in assay [18] it was -5.31 (inactive); in [19] it was -1.39 (inactive). The z-score in [20] is -1.85.
For `[N-]=[N+]=NCc1ccccc1C[C@@]1(C(=O)NCCN2CCOCC2)N=C(c2ccc(OCCCO)cc2)O[C@@H]1c1ccccc1CN=[N+]=[N-]`, the composite z-score in [1] is 0.784; in [6] it was 0.697; in assay [7], 0.196; in assay [8], -0.0348; in assay [9] it was 0.472; in assay [10], 0.619. The composite z-score in [12] came to 0.565. Further, the z-score in [2] is -2.99 (inactive); in assay [3], 0.497 (inactive); in assay [4], -0.641 (inactive); in assay [5], -0.781 (inactive); in [11], 0.648 (inactive); in assay [13], 26.4 (active). The z-score was 13.7 (active) in [14]; 1.2 (inactive) in [15]; 2.26 (inactive) in [16]; -0.213 in assay [17]; 0.528 (inactive) in assay [18]; 0.116 (inactive) in assay [19]. Also, the z-score in assay [20] was 2.24.
For the molecule `C=CCNC(=O)[C@H]1[C@@H]2C(=O)O[C@@H](c3ccccc3)[C@@H](c3ccccc3)N2[C@@H](c2ccc(O)cc2)[C@]12C(=O)N(C(=O)OCCOC)c1ccc(C#CC3(O)CCCCCC3)cc12`, the composite z-score was 0.195 in [1]; -0.179 in assay [6]; 0.134 in assay [7]; 0.187 in assay [8]; 0.331 in assay [9]; 0.858 in assay [10]. In assay [12], this molecule came in with a composite z-score of 0.0313. Moreover, the z-score in assay [2] is -1.07 (inactive); in assay [3] it was -0.7 (inactive); in assay [4], -0.465 (inactive); in [5], -0.804 (inactive); in assay [11], 1.91 (inactive); in assay [13] it was 0.842 (inactive). The z-score in assay [14] is 0.788 (inactive); in [15], 0.0365 (inactive); in assay [16], 0.222 (inactive); in [17] it was 0.281; in assay [18], 1.37 (inactive); in assay [19], 0.903 (inactive). Besides, the z-score in assay [20] came to 1.89.
Regarding `O=C1OCC=C[C@H]2OC34C=CCN(CCN5CCOCC5)C(=O)[C@H]3N(CCCCCO)C(=O)[C@@H]4[C@@H]12` (stereo not given in full), the composite z-score in [1] was -0.304; in assay [6], 0.257; in assay [7], -0.128; in assay [8] it was -0.419; in assay [9], 0.11; in assay [10], 0.175. In [12], this molecule came in with a composite z-score of -0.045. In addition, the z-score in assay [2] is 0.0976 (inactive); in assay [3], 0.0824 (inactive); in assay [4], 2.22 (inactive); in assay [5] it was -0.555 (inactive); in assay [11], -0.457 (inactive); in assay [13], 1.69 (inactive). The z-score in assay [14] was 0.526 (inactive); in assay [15], 1.5 (inactive); in [16], 0.0882 (inactive); in [17] it was 2.31; in assay [18], 0.922 (inactive); in assay [19], 0.379 (inactive). In [20], the z-score stood at 2.1.
For `COCCOC(=O)N1C(=O)[C@@]2(c3cc(C#CC4(O)CCCCCC4)ccc31)[C@H](C(=O)N1CCc3cc(OC)c(OC)cc3C1)[C@H]1C(=O)O[C@H](c3ccccc3)[C@H](c3ccccc3)N1[C@@H]2c1ccccc1OCCO`, the composite z-score in assay [1] is 0.855; in [6] it was 0.149; in [7], 0.448; in assay [8], 0.0869; in [9] it was 0.326; in assay [10], 1.29. In [12], this molecule registered a composite z-score of 0.496. In addition, the z-score was -2.18 (inactive) in [2]; 1.66 (inactive) in assay [3]; 0.0736 (inactive) in assay [4]; 3.93 (inactive) in assay [5]; 0.803 (inactive) in assay [11]; 1.39 (inactive) in assay [13]. The z-score in assay [14] was 1.15 (inactive); in [15], 0.496 (inactive); in [16], 0.655 (inactive); in [17] it was -0.0095; in assay [18], 2.73 (inactive); in assay [19], -0.879 (inactive). In addition, in assay [20], the z-score worked out at 0.554.
Consider `COc1ccc(C#Cc2ccc3c(c2)[C@]2(C(=O)N3)[C@H](C(=O)O)[C@H]3C(=O)O[C@H](c4ccccc4)[C@H](c4ccccc4)N3[C@@H]2c2ccc(OCCO)cc2)cc1`, for which the composite z-score is 0.356 in assay [1]; 1.59 in [6]; 0.399 in [7]; -0.0331 in [8]; 0.739 in assay [9]; 1.3 in assay [10]. This molecule also yielded a composite z-score in [12] of 0.33. Also, the z-score in assay [2] is -0.969 (inactive); in assay [3], -0.859 (inactive); in assay [4], 0.272 (inactive); in assay [5], 0.408 (inactive); in [11] it was 0.962 (inactive); in [13] it was 3.33 (inactive). For the same molecule, the z-score in [14] is -0.266 (inactive); in assay [15], -8.91 (active); in [16], -0.097 (inactive); in [17] it was -0.0207; in assay [18], 1.67 (inactive); in assay [19] it was -0.925 (inactive). Also, the z-score in [20] amounted to 1.12.
